# NIH3T3 tox = Cytotoxic Profiling in NIH 3T3 Cell Line of Diverse Libraries Using Quantitative High-Throughput Screening | Potency, µM (titrated, usually from 96.7 µM), inactives show at the top dose activity change, negative = cytotoxicity, actives largely listed as inhibitors | 94,000 tested, 4.3% active | AID 1345082, 2018 | NIH 3T3 viability, CellTiter-Glo ATP luminescence, 48-72 h; further: on the % scale 0 is the no-effect control and ±100 the full control effect; nearly all actives have a fitted effect of over 55% in size
#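 Cells were seeded at 400 per well, treated with pin-transferred compound, and kept 48 or 72 hr at 37 °C before CellTiter-Glo addition and luminescence imaging of cellular ATP.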
# GPT2 inh = Primary qHTS assay for inhibitors of Glutamate pyruvate transaminase 2 (GPT2). Alanine aminotransferase 2 (Homo sapiens), Q8TD30. Recombinant GPT2, coupled pyruvate oxidase/HRP Amplex Red fluorescence. Potency, µM (highest dose often 57.7 µM), for the others: at the top dose activity change, negative = inhibition, most hits filed as inhibitors. 100,000 tested, 0.25% active. AID 1671188, 2021; further: on the % scale 0 is the no-effect control and ±100 the full control effect; nearly all actives have a fitted effect of over 60% in size
# Target sequence (Q8TD30 whole entry, looked up): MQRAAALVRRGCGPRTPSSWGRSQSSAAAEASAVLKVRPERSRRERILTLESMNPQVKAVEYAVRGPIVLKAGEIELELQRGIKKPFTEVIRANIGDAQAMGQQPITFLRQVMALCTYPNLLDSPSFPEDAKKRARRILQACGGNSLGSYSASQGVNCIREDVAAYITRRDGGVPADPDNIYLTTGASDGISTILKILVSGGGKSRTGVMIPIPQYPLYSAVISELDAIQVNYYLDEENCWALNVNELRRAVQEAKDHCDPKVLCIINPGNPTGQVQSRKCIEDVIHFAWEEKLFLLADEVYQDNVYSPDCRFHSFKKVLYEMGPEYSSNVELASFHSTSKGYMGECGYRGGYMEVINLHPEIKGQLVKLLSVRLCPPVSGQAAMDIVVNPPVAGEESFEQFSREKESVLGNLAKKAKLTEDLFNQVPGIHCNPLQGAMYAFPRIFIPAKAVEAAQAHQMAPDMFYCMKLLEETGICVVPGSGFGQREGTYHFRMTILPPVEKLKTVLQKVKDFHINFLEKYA
#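 GPT2 10ng/uL, a-KG 250uM, L-Ala 2mM, HEPES pH7.5 + 0.0001% Tween; 30 min RT. Then Amplex mix (PO/HRP/ThPP), 30 min RT dark, fluorescence. AOA 50uM used as positive control.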
# hNpr1 antagonist = Natriuretic polypeptide receptor (hNpr1) antagonism - Primary qHTS; AID 1347048, 2019; HEK293 hNpr1 GloSensor cGMP, ANP-stimulated luminescence; 76,000 tested, 1.6% active; Potency, µM (highest dose often 46.3 µM), for inactives: at the highest dose activity change, negative = inhibition, hits mostly inhibitors; calls by dose curve; further: on the % scale 0 is the no-effect control and ±100 the full control effect; nearly all actives have a fitted effect of over 60% in size
#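 HEK293 cells stably expressing human Npr1 and cGMP GloSensor pGS-40F, loaded 2 h with 2% GloSensor reagent, given compound 30 min at room temperature. Luminescence read before and 20 min after 0.1 nM hNppA.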
# HEK293 tox = Cytotoxic Profiling in HEK 293 Cell Line of Diverse Libraries Using Quantitative High-Throughput Screening; HEK 293 viability, ATP luminescence (CellTiter-Glo), 48-72 h; Potency, µM (highest dose often 115 µM), for the others: top-dose activity change, negative = cytotoxicity, most hits filed as inhibitors; 94,000 tested, 6.6% active; further: on the % scale 0 is the no-effect control and ±100 the full control effect; nearly all actives have a fitted effect of over 60% in size
#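 CellTiter-Glo luminescence (cellular ATP) was read after 48 or 72 hr of compound exposure at 37 degree Celsius. Cells were HEK 293 plated at 250 cells/well.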
# Luciferase inh = Firefly luciferase inhibition profiling of diverse chemical library using quantitative high-throughput screening. Potency, µM (doses to about 115 µM), actives largely listed as inhibitors. Luciferin 4-monooxygenase (Photinus pyralis), P08659. 76,000 tested, 2.5% active. purified P. pyralis luciferase, luminescence, biochemical; further: on the % scale 0 is the no-effect control and ±100 the full control effect; nearly all actives have a fitted effect of over 65% in size
#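 Luminescence read by CCD imaging after purified firefly luciferase (10nM final) was added to substrate buffer holding 10uM D-luciferin and 10uM ATP, pH 7.5, pre-dosed with compound.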
# NPR1 antag cnf = Natriuretic polypeptide receptor (hNpr1) antagonism - Confirmation | shares compounds with hNpr1 antagonist | HEK293 hNpr1 cGMP GloSensor luminescence, ANP-stimulated | Potency, µM (titrated, usually from 57.6 µM), for the others: at the top dose activity change, negative = inhibition, usual class: inhibitors | 1,400 tested, 76% active | AID 1347044, 2019; calls by dose curve; further: nearly all actives have a fitted effect of over 70% in size
# Npr2 selectivity = Natriuretic polypeptide receptor (hNpr2) antagonism - Subtype selectivity assay | shares compounds with hNpr1 antagonist | HEK293 hNpr2 GloSensor cGMP luminescence, CNP-stimulated | Potency, µM (series often up to 57.6 µM), inactives show at the highest dose activity change, negative = inhibition, usual class: inhibitors | 1,400 tested, 67% active | AID 1347046, 2019; calls by dose curve; further: nearly all actives have a fitted effect of over 70% in size
# FLuc counter = Natriuretic polypeptide receptor (hNpr1) antagonism - Confirmation firefly luciferase (FLuc) inhibition counterscreen. shares compounds with hNpr1 antagonist. purified FLuc enzyme, luminescence, Km substrate. Potency, µM (titrated, usually from 57.6 µM), inactives show at the top dose activity change, negative = inhibition, actives largely listed as inhibitors. 1,400 tested, 0.7% active; further: series mostly up to about 58 µM; 0% is about no effect
# GloSensor cGMP = Natriuretic polypeptide receptor (hNpr1) antagonism - Counterscreen GloSensor control cell line. shares compounds with hNpr1 antagonist. HEK293 GloSensor cGMP, SNP-stimulated, luminescence. Potency, µM (titrated, usually from 57.6 µM), for inactives: at the highest dose activity change, negative = inhibition, usual class: inhibitors. 1,400 tested, 69% active; calls by dose curve; further: on the % scale 0 is the no-effect control and ±100 the full control effect; nearly all actives have a fitted effect of over 70% in size
# * = called active by the depositor; i = inactive; ? = inconclusive; . = no result given; [ ] = remark or other dose. Hits are enriched below; roughly 10% of the tested compounds scored in any of these assays. Unless noted, the call rests on the fitted dose curve; in most records, active means well fitted curve in the direction sought with a large enough effect; inconclusive means small, poorly fitted or top-dose-only effect, or another doubt; inactive means no such curve, though single readings can be large; an effect the other way counts as inactive or inconclusive. Potency means the concentration at half of the fitted maximal effect.
SMILES,NIH3T3 tox,GPT2 inh,hNpr1 antagonist,HEK293 tox,Luciferase inh,NPR1 antag cnf,Npr2 selectivity,FLuc counter,GloSensor cGMP
c1csc(CNC[C@H]2Cn3cc(-c4ccc5c(c4)OCCCO5)nc3CO2)n1,-7.7%[174 µM],-15.9%[88.5 µM],-4.1%[70.6 µM],-10.9%[172 µM],?,.,.,.,.
CC(C)c1noc(CC2CCN(C(=O)c3ccc(F)cc3)CC2)n1,-34.3%,i,?,?,i,?,?,-1.0%,?
CC(C)CC(=O)N1CCC2(CC1)CC(N(Cc1ccc(F)cc1)C1CC1)CCO2 (stereo not given),?,i,4.2%,?,i,.,.,.,.
Cc1cc(=O)n(CC(=O)Nc2cccc(Cl)c2)c(N2CCc3ccccc3C2)n1,14.1µM*,i,20µM*,?,i,-29.7%,-22.7%,0.7%,?
COc1ccc(S(=O)(=O)N2CCc3c(C(=O)NCc4cccc(F)c4)cccc32)cc1,-25.2%,-21.7%,?,?,i,?,?,-12.8%,?
Cc1nn2c(c1-c1ccccc1Oc1ccccc1)N(Cc1ccc(C(=O)O)cc1)CCC2,25.1µM*,4.4%[88.5 µM],2.82µM*,44.7µM*,i,?,?,1.3%[86.2 µM],?
O=[S+]([O-])(NCC1CN(Cc2cccc(Cl)c2)CC12CN(c1ccccc1)C2)c1ccccc1 (stereo not given),?,-0.2%,-7.9%,?,i,.,.,.,.
O=C(C[C@@H]1C[C@H]2O[C@H](CNCc3ccccc3C(F)(F)F)[C@@H](O)[C@H]2O1)N1CCOCC1,-9.0%,-8.4%,5.0%,3.3%,i,.,.,.,.
CCOc1ccccc1C1NC(=O)N(CC(=O)Nc2cccc(C(F)(F)F)c2)C2=C1C(=O)OC2 (stereo not given),44.7µM*,i,?,?,i,?,-27.1%,-9.0%,?
O=C1CC(c2ccccc2)N(C(=O)C2CC2)CCCCCCN1 (stereo not given),-9.3%,-1.4%,3.6%,-1.2%,i,.,.,.,.
COc1ccc(NC(=O)Cc2c[nH]c3ncc(-c4ccccc4C)cc23)cc1,?,-8.2%[88.5 µM],35.5µM*,79.4µM*,i,25µM*,17.7µM*,-8.3%[86.2 µM],31.4µM*
O=C(NCCCn1ccnc1)c1nc(-c2ccccc2)cc2[nH]ccc12,?,2.2%[88.5 µM],?,?,i,?,?,2.8%[86.2 µM],-19.3%[86.2 µM]
O=C(Nc1ccc(F)cc1)C1CN(C2CCCCC2)C(=O)N1 (stereo not given),-24.0%[138 µM],0.1%[88.5 µM],.,?,.,.,.,.,.
Cc1ncoc1C(=O)NCC12CCC=C1N(C)C(=O)CC2 (stereo not given),-18.6%,i,-7.8%,-2.8%,i,.,.,.,.
O=C(Cn1nc2c(cc1=O)CCCCC2)NC1CCCC1,i,i,-1.2%,1.0%,?,.,.,.,.
O=C(Nc1ccc(-c2cccc(F)c2)cc1)C1CCCN(C(=O)c2ccncc2)C1 (stereo not given),?,i,7.08µM*,14.1µM*,i,13.7µM*,15.3µM*,-15.3%,10.9µM*
Cc1nn2c(c1-c1ccccc1Oc1ccccc1)N(Cc1ccccc1O)CCC2,11.2µM*,-23.7%[88.5 µM],7.94µM*,10µM*,i,3.14µM*,12.5µM*,-1.7%[86.2 µM],2.22µM*
CC(=O)N1CCN(C(=O)C[C@@H]2CCNC[C@@H]2Cc2cc(COc3ccccc3)on2)CC1,-18.9%,0.6%,-2.4%,-7.2%,i,.,.,.,.
COc1ccc(N2CCN(c3nc(C(=O)NCc4ccc(C)c(C)c4)cs3)CC2)cc1,?,-5.5%,12.6µM*,12.6µM*,i,9.68µM*,13.7µM*,2.5%,10.9µM*
COc1ccc(C(=O)N2CC(Oc3ccc(-c4nc(-c5ccccc5)no4)cc3)C2)cc1,4.9%,-8.1%,0.9%,5.2%,i,.,.,.,.
Cc1cccc(NC(=O)Cn2c(N(C)Cc3ccccc3)nc(C)cc2=O)c1,?,2.1%,20µM*,?,i,21.7µM*,21.7µM*,-2.5%,21.7µM*
COc1ccccc1C(=O)NC1CCN(c2cc(C(F)(F)F)nc(C)n2)CC1,?,3.5%,?,?,i,?,-28.7%,3.2%,?
COc1ccc(CN2CCCC(COc3ccccc3C(=O)NC(C)C)C2)c(OC)c1 (stereo not given),-21.7%,3.0%,-3.2%,?,i,.,.,.,.
CN(C)c1ccc(CN2CCOC[C@H]2c2ncc(-c3ccc(F)cc3F)[nH]2)cc1,?,?,-15.6%[70.6 µM],?,i,.,.,.,.
O=C1CC(c2ccccc2)N(C(=O)CNC(=O)C2CC=CC2)CCCCCN1 (stereo not given),-9.2%,-1.8%,-0.4%,i,i,.,.,.,.
COc1ccc(-c2nc(C3CC3)nc3c2CCN(Cc2ccc(C#N)cc2)CC3)cc1,?,i,.,?,.,.,.,.,.
C=CCOC(=O)C1=C(C)N=C2SC=C(CC(=O)N3CCCC3)N2C1c1ccccc1Cl (stereo not given),-13.2%,i,12.6µM*,?,i,24.3µM*,24.3µM*,-2.5%,?
O=C1c2c(nc(COc3ccc4c(c3)OCO4)n2Cc2ccccc2)NCCN1Cc1ccccc1F,?,-10.3%,?,35.5µM*,i,24.3µM*,?,4.3%,?
O=C(CN1C(=O)NC(c2ccc(Cl)cc2)C2=C1COC2=O)Nc1cccc(C(F)(F)F)c1 (stereo not given),?,i,?,?,i,?,?,-19.4%,?

# Screening data: PubChem BioAssay, National Center for Advancing Translational Sciences (NCATS)
